From PubChem BioAssay (EPA / NIEHS)
Where “and” joins values, the source holds several entries; their conditions need not be identical. Equal entries are not always repeated. Calls of active or inactive are those of the source. Rule for the calls: active = hit-call score of the fitted dose curve at least 0.9, where 1 is the maximum; inactive = score below 0.9.

Experiments:
[1] = BSK_4H_Eotaxin3: BioMAP Diversity Plus: 4H Assay for Eotaxin 3 Biomarker Activity (AID 2283000); settings: primary human endothelial cells (HUVEC); actives raise or lower the signal
How it was run: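 Chemicals were added to human umbilical vein endothelium cultures, and Eotaxin-3 was quantified by ELISA at 24 h. Values were derived by bidirectional fitting with DMSO serving as negative control and activity baseline.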

[2] = read-out: Interleukin-1 alpha (IL1a), IL1A (gene 3552); assay: BSK_BE3C_IL1a: BioMAP Diversity Plus: BE3C Assay for Interleukin-1 alpha (IL1a) Biomarker Activity (AID 2283016); settings: primary human bronchial epithelial cells; actives raise or lower the signal
How it was run: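 Measured in human lung primary bronchial epithelial cells: IL-1a by ELISA at 24 h after dosing, with bidirectional fitting against DMSO.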

[3] = read-out: Monocyte Chemoattractant Protein-1 (MCP1), CCL2 (gene 6347); assay: BSK_3C_MCP1: BioMAP Diversity Plus: 3C Assay for Monocyte Chemoattractant Protein-1 (MCP1) Biomarker Activity (AID 2283017); settings: primary human endothelial cells (HUVEC); actives raise or lower the signal
How it was run: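 ELISA read-out of MCP-1 from human umbilical vein endothelial cell cultures harvested 24 h post-dosing. Gain or loss of signal was fitted relative to DMSO.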

[4] = read-out: Monocyte Chemoattractant Protein-1 (MCP1), CCL2 (gene 6347); assay: BSK_4H_MCP1: BioMAP Diversity Plus: 4H Assay for Monocyte Chemoattractant Protein-1 (MCP1) Biomarker Activity (AID 2283018); settings: primary human endothelial cells (HUVEC); actives raise or lower the signal
How it was run: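 Primary human umbilical vein endothelium is exposed to chemical for 24 h before MCP-1 is assayed by ELISA. Concentration-response fitted bidirectionally relative to DMSO.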

[5] = read-out: Monokine induced gamma interferon (MIG), CXCL9 (gene 4283); assay: BSK_3C_MIG: BioMAP Diversity Plus: 3C Assay for Monokine induced gamma interferon (MIG) Biomarker Activity (AID 2283021); settings: primary human endothelial cells (HUVEC); actives raise or lower the signal
How it was run: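 ELISA-measured MIG in dosed HUVEC 3C cultures at 24 h, analysed by bidirectional fitting with DMSO defining baseline activity.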

[6] = BSK_3C_SRB: Viability Assessment in the BioMAP Diversity Plus: 3C Assay (AID 2283023); settings: primary human endothelial cells (HUVEC);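 note: fitted both ways against DMSO so a hit may be signal rise or drop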
How it was run: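 Absorbance at 560 nm of sulforhodamine B-stained (0.1%) total protein served as a cytotoxicity readout in human umbilical vein endothelial cells, 24 h after chemical treatment. Signal was fitted bidirectionally relative to DMSO.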

[7] = BSK_4H_SRB: Viability Assessment in the BioMAP Diversity Plus: 4H Assay (AID 2283027); settings: primary human endothelial cells (HUVEC);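 note: cells exposed to compound for 24 h before staining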;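 for AC50: curves fitted both ways versus DMSO so AC50 may be loss or gain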
How it was run: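 Cytotoxicity readout: sulforhodamine B (0.1%) staining of total protein after 10% TCA fixation, measured at 560 nm in human umbilical vein endothelium at 24 h. DMSO set the baseline; fitting was bidirectional.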

[8] = read-out: Monokine induced gamma interferon (MIG), CXCL9 (gene 4283); assay: BSK_BE3C_MIG: BioMAP Diversity Plus: BE3C Assay for Monokine induced gamma interferon (MIG) Biomarker Activity (AID 2283035); settings: primary human bronchial epithelial cells; actives raise or lower the signal
How it was run: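 hu bronchial epithelial 1° cells, 24 h cpd; MIG by ELISA; bidirectional fit, DMSO = baseline.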

[9] = read-out: Plasminogen activator inhibitor-1 (PAI1), SERPINE1 (gene 5054); assay: BSK_BE3C_PAI1: BioMAP Diversity Plus: BE3C Assay for Plasminogen activator inhibitor-1 (PAI1) Biomarker Activity (AID 2283037); settings: primary human bronchial epithelial cells; actives raise or lower the signal
How it was run: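 In this multiplexed primary-cell system, bronchial epithelial cells receive test chemical and are sampled at 24 h. PAI-1 is read by ELISA, with DMSO serving as negative control for bidirectional fitting.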

[10] = read-out: Urokinase-type plasminogen activator receptor (uPAR), PLAUR (gene 5329); assay: BSK_BE3C_uPAR: BioMAP Diversity Plus: BE3C Assay for Urokinase-type plasminogen activator receptor (uPAR) Biomarker Activity (AID 2283039); settings: primary human bronchial epithelial cells; actives raise or lower the signal
How it was run: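 Chemically treated human bronchial epithelial cells (lung primary) are assayed for uPAR by ELISA after 24 h, with data fitted in both directions using DMSO as negative control.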

[11] = read-out: Tissue plasminogen activator (tPA), PLAT (gene 5327); assay: BSK_BE3C_tPA: BioMAP Diversity Plus: BE3C Assay for Tissue plasminogen activator (tPA) Biomarker Activity (AID 2283041); settings: primary human bronchial epithelial cells; actives raise or lower the signal
How it was run: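 Using human lung primary bronchial epithelial cells, tPA was measured by ELISA 24 h after dosing; data fitted relative to DMSO.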

[12] = read-out: Interleukin-8 (IL8), CXCL8 (gene 3576); assay: BSK_CASM3C_IL8: BioMAP Diversity Plus: CASM3C Assay for Interleukin-8 (IL8) Biomarker Activity (AID 2283042); settings: primary human coronary artery smooth muscle cells; actives raise or lower the signal;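 note: IL-8 protein level quantified by ELISA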
[13] = read-out: Human Leukocyte Antigen - DR isotype (HLADR), HLA-DRA (gene 3122); assay: BSK_CASM3C_HLADR: BioMAP Diversity Plus: CASM3C Assay for Human Leukocyte Antigen - DR isotype (HLADR) Biomarker Activity (AID 2283043); settings: primary human coronary artery smooth muscle cells; actives raise or lower the signal;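 note: cell-surface HLA-DR protein level quantified by ELISA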
[14] = read-out: Macrophage colony-stimulating factor (MCSF), CSF1 (gene 1435); assay: BSK_CASM3C_MCSF: BioMAP Diversity Plus: CASM3C Assay for Macrophage colony-stimulating factor (MCSF) Biomarker Activity (AID 2283044); settings: primary human coronary artery smooth muscle cells; actives raise or lower the signal;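 note: M-CSF protein amount quantified by ELISA after 24 h exposure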
[15] = read-out: Low-density lipoprotein receptor (LDLR), LDLR (gene 3949); assay: BSK_CASM3C_LDLR: BioMAP Diversity Plus: CASM3C Assay for Low-density lipoprotein receptor (LDLR) Biomarker Activity (AID 2283045); settings: primary human coronary artery smooth muscle cells; actives raise or lower the signal;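 note: LDLR protein level on the cell surface quantified by ELISA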
[16] = read-out: Monocyte Chemoattractant Protein-1 (MCP1), CCL2 (gene 6347); assay: BSK_CASM3C_MCP1: BioMAP Diversity Plus: CASM3C Assay for Monocyte Chemoattractant Protein-1 (MCP1) Biomarker Activity (AID 2283046); settings: primary human coronary artery smooth muscle cells; actives raise or lower the signal;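 note: MCP-1 level quantified by ELISA 24 h after dosing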
[17] = BSK_CASM3C_Proliferation: Cell Proliferation Assessment in the BioMAP Diversity Plus: CASM3C Assay (AID 2283047); settings: primary human coronary artery smooth muscle cells;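 note: sub-confluent cells exposed 48 h before staining; fitted both ways against DMSO so gain or loss of cell number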
[18] = BSK_CASM3C_SRB: Viability Assessment in the BioMAP Diversity Plus: CASM3C Assay (AID 2283050); settings: primary human coronary artery smooth muscle cells;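 note: total protein by SRB staining as cytotoxicity measure in parallel cultures; cells exposed to compound for 24 h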
[19] = read-out: Interleukin-8 (IL8), CXCL8 (gene 3576); assay: BSK_hDFCGF_IL8: BioMAP Diversity Plus: hDFCGF Assay for Interleukin-8 (IL8) Biomarker Activity (AID 2283058); settings: primary human foreskin fibroblasts; actives raise or lower the signal
How it was run: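 Cells used are human skin primary fibroblasts. Chemical is added, cultures run 24 h, then IL-8 is quantified by ELISA, and gain or loss versus DMSO control is fitted in both directions.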

[20] = BSK_hDFCGF_Proliferation: Cell Proliferation Assessment in the BioMAP Diversity Plus: hDFCGF Assay (AID 2283059); settings: primary human foreskin fibroblasts;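 note: curves fitted for both rise and fall of signal versus DMSO baseline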
How it was run: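 Steps: dose primary human dermal fibroblasts (foreskin); […] fix in 10% TCA; stain with 0.1% SRB; read 560 nm; fit gain or loss of signal against DMSO.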

Measured: AC50

O=[N+]([O-])c1cc(S(=O)(=O)Nc2ccccc2)ccc1Nc1ccccc1
active: [1] 26.6 µM and 25.5 µM | [2] 24 µM and 30.5 µM | [3] 32.3 µM and 30 µM | [4] 27.8 µM and 20 µM | [6] 30.3 µM and 30.8 µM | [7] 30.5 µM and 31 µM | [8] 31 µM and 34.2 µM | [9] 24.7 µM and 27.1 µM | [10] 32.4 µM and 31.6 µM | [11] 34 µM and 29.7 µM | [19] 38.9 µM and 36.7 µM | [20] 14 µM and 14.3 µM
inactive: [5] | [12] | [13] | [14] | [15] | [16] | [17] | [18]

COc1ccc(C(=O)c2ccccc2O)c(O)c1
active: [1] 10 µM and 14.4 µM | [6] 12.6 µM and 13.7 µM | [9] 24.5 µM and 27.2 µM | [13] 10.9 µM and 5.66 µM | [20] 25.3 µM and 27 µM
inactive: all other assays above
